Results as given in PubChem BioAssay (Tox21).
Several values for one entry are separate records, joined by “and”; a condition that tells them apart may be missing. Identical values can stand only once. Results filed as inconclusive are left out. More than one record can exist for a structure, and the calls need not agree. Activity calls are given as the source filed them. Unless noted, the call rests on the fitted dose curve; in most records, active means well fitted curve in the direction sought with a large enough effect in the repeat runs; inconclusive means weak or mixed curves; inactive means no such curve, though single readings can be large; an effect the other way counts as inactive or inconclusive.

Tests used:
[1] = qHTS assay to identify small molecule agonists of the hypoxia (HIF-1) signaling pathway - cell viability counter screen (AID 1224844; calls by dose curve; further: nearly all actives have a fitted effect of over 50% in size; further: potency means the concentration at half of the fitted maximal effect)
In short: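 Viability counter screen: HRE-bla ME-180 cells plated 5 hrs before compound addition, treated 17 hrs at 37C and 5% CO2, then CellTiter-Glo added after the FRET reporter read; luminescence after 30 min.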

[2] = qHTS assay to identify small molecule agonists of the hypoxia (HIF-1) signaling pathway (AID 1224846; active means well fitted activation curve with a large enough effect in the signal ratio in the repeat runs, not every such curve was filed as active; the % refers to the signal ratio; further: potency means the concentration at half of the fitted maximal effect)
In short: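 Agonist mode reporter screen. ME-180 cells stably expressing bla under HRE control received test compounds in DMSO for 17 hrs (37C, 5% CO2), and beta-lactamase activity was then detected with the CCF4-AM FRET substrate.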

[3] = qHTS RealTime-Glo MT Cell Viability Assay in HepG2 cells - 24 hour (AID 1224867); further: nearly all actives have a fitted effect of over 50% in size; further: potency means the concentration at half of the fitted maximal effect
In short: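 qHTS, HepG2, 600 cells/well, RealTime-Glo (NanoLuc + prosubstrate) added with cells; 5 h preincubation; DMSO compound addition; 37 C; luminescence at 0/8/16/24/32/40 h.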

[4] = qHTS RealTime-Glo MT Cell Viability Assay in HEK293 cells - 32 hour (AID 1224868); further: nearly all actives have a fitted effect of over 50% in size; further: potency means the concentration at half of the fitted maximal effect
In short: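 Assay medium contained NanoLuc luciferase plus cell-permeant prosubstrate, added with HEK293 cells at 600 cells/well. After 5 h at 37 C/5% CO2 compounds were added; plates stayed at 37 C for 40 h with serial luminescence reads.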

[5] = A CellTox Green Cytotoxicity Assay to monitor cytotoxicity in HEK293 cells - 0 hour (AID 1224869); further: nearly all actives have a fitted effect of over 50% in size
In short: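 Dead-cell fluorescence measured kinetically: asymmetric cyanine dye, HEK293, 600 cells/well, 5 h settle, 23 nL cpd/DMSO, 37 C, reads 0–40 h every 8 h.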

[6] = qHTS RealTime-Glo MT Cell Viability Assay in HepG2 cells - 40 hour (AID 1224870); further: nearly all actives have a fitted effect of over 50% in size; further: potency means the concentration at half of the fitted maximal effect
In short: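 HepG2 cells mixed with RealTime-Glo MT reagents (NanoLuc plus cell-permeant prosubstrate) were seeded at 600 cells/well, incubated 5 h at 37 C/5% CO2, then pinned with compounds in DMSO; nonlytic luminescence tracked viability during 40 h treatment.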

[7] = qHTS assay to identify small molecule agonists of H2AX - cell viability counter screen (AID 1224847; calls by dose curve; further: nearly all actives have a fitted effect of over 30% in size; further: potency means the concentration at half of the fitted maximal effect; on activity change, negative = cytotoxicity: top concentration of the series differs between compounds)
In short: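 Counter-screen for viability: CellTiter-Glo ATP luminescence read after 3 h compound treatment (15-point titration, 0.76% DMSO final) of CHO-K1 cells at 37C, with 30 min room-temperature reagent incubation.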

[8] = qHTS assay to identify small molecule antagonists of the estrogen related receptor (ERR) signaling pathway from Tox21 library (AID 1224848); further: nearly all actives have a fitted effect of over 50% in size; further: potency means the concentration at half of the fitted maximal effect
In short: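 First, 2,000 ERR cells per well were plated and held 6 h at 37 C/5% CO2. Next, compounds in DMSO were pinned in and left 18 h at 37 C. Finally, ONE-Glo was added and luminescence read after 30 min at room temperature.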

[9] = qHTS assay to identify small molecule agonists of the estrogen related receptor (ERR) signaling pathway from Tox21 library (AID 1224849; calls by dose curve; further: nearly all actives have a fitted effect of over 15% in size); conditions: ERR reporter cell line, ONE-Glo luciferase, 18 h
In short: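 Quantitative HTS in agonist format: NTP ERR cell line, compounds transferred in DMSO after 6 h plating, 18 h incubation at 37 C, ONE-Glo luminescence endpoint.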

[10] = qHTS assay to identify small molecule agonists of H2AX (AID 1224845; active means well fitted activation curve with a large enough effect in the signal ratio in the repeat runs, not every such curve was filed as active; the % refers to the signal ratio; further: potency means the concentration at half of the fitted maximal effect)
In short: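 Wild-type CHO-K1 cells plated overnight, then exposed 3 hr at 37C to compounds at 15 concentrations (0.76% DMSO). Lysed, then HTRF anti-pH2AX(S139)-cryptate/anti-H2AX-d2 detection after 24 hr at room temperature; emissions 665 and 620 nm.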

[11] = at 92.4 µM (top of the series) unless noted
On the % scale 0 is the no-effect control and ±100 the full control effect.

O=C1CCCc2c1cc1ccc3cccc4ccc2c1c34
active: Potency [1] 44.2 µM | Potency [2] 49.6 µM | Potency [4] 11.1 µM
inactive: Potency [3] | Potency [5] | Potency [6]

Oc1ccc2cc(SSc3ccc4cc(O)ccc4c3)ccc2c1
active: Potency [7] 89.9 µM | Potency [8] 61.2 µM and 54.5 µM
inactive: Potency [1] | Potency [2] | activity change, positive = activation [9, 11] -64.5% and -58.9% | Potency [3] | Potency [5] | Potency [6]

CS(=O)(=O)CCNCc1ccc(-c2ccc3ncnc(Nc4ccc(OCc5cccc(F)c5)c(Cl)c4)c3c2)o1
active: Potency [1] 10.7 µM | Potency [8] 9.44 µM
inactive: Potency [10] | Potency [5]

CCN(C(=O)c1cc(C)cc(OC[C@H](C)Nc2ccncc2)c1)C(C)C
inactive: Potency [1] | Potency [10] | Potency [7] | Potency [3] | Potency [4] | Potency [6]

CCCCCCC[N+](CC)(CC)CCCCc1ccc(Cl)cc1
inactive: Potency [1] | Potency [10] | Potency [7]
active: Potency [4] 1.9 µM | Potency [6] 23.9 µM

N/C(=N\N=C\c1ccc(Cl)cc1)N/N=C/c1ccc(Cl)cc1
active: Potency [1] 23.9 µM | Potency [8] 29.8 µM
inactive: Potency [10] | activity change, positive = activation [9, 11] -44.1% [at 42.5 µM] | Potency [5]

CC(C)n1nc(-c2cc3cc(O)ccc3[nH]2)c2c(N)ncnc21
active: Potency [1] 1.9 µM | Potency [8] 1.06 µM | Potency [4] 0.239 µM
inactive: Potency [2] | Potency [7] | Potency [5]

CC1(C)CCC(C)(C)c2cc(C(=O)Nc3ccc(C(=O)O)cc3)ccc21
inactive: Potency [1] | Potency [2] | Potency [4] | Potency [5] | Potency [6]

Oc1cc2ccccc2c2ccccc12
inactive: Potency [5]
active: Potency [1] 7.76 µM | Potency [10] 17.9 µM | Potency [7] 28.4 µM | Potency [4] 11 µM | Potency [6] 11 µM

Nc1c2ccccc2nc2ccccc12
inactive: activity change, positive = activation ([9]; at 42.5 µM (top of the series)) -23% | activity change, positive = activation ([9]; at 92.4 µM (top of the series)) -63.6%
active: Potency [1] 13.6 µM | Potency [10] 88.6 µM | Potency [8] 2.69 µM | Potency [4] 7.66 µM and 2.39 µM | Potency [6] 24.2 µM and 13.4 µM

CCN(CC)CCNC(=O)c1c(C)[nH]c(/C=C2\C(=O)Nc3ccc(F)cc32)c1C
active: Potency [1] 9.52 µM | Potency [3] 21.3 µM | Potency [4] 10.7 µM | Potency [6] 15.1 µM
inactive: Potency [2]

O=[N+]([O-])c1cc(Cl)c(Cl)c(Cl)c1Cl
inactive: Potency [1] | Potency [2] | Potency [7] | activity change, positive = activation [9, 11] -25.7% | Potency [3] | Potency [5] | Potency [6]

CC[C@H](c1ccc(O)cc1)[C@@H](CC)c1ccc(O)cc1
inactive: Potency [10] | Potency [3] | Potency [5] | Potency [6]
active: Potency [4] 27.5 µM
101 µM (active) and inactive: Potency [7]
54.9 µM (active) and inactive: Potency [1]

CC(C)(C)CC(C)(C)c1ccc(O)c(Cc2ccc(Cl)cc2Cl)c1
active: Potency [1] 9.52 µM | Potency [10] 19.6 µM | Potency [7] 15.6 µM | Potency [4] 21.3 µM

Clc1ccc2cc3ccccc3cc2c1
active: Potency [2] 30.9 µM
inactive: Potency [1] | Potency [7] | Potency [8] | activity change, positive = activation [9, 11] 8.76% | Potency [3] | Potency [5] | Potency [6]

CCC(C)Nc1ccc(NC(C)CC)cc1 (stereo not drawn)
active: Potency [1] 12.5 µM | Potency [7] 23 µM | Potency [8] 6.23 µM | Potency [3] 17.7 µM | Potency [4] 4.45 µM | Potency [6] 17.7 µM
inactive: activity change, positive = activation [9, 11] -80.2% | Potency [5]

CCc1cc(Cc2cc(CC)c(N)c(CC)c2)cc(CC)c1N
active: Potency [7] 89.8 µM | Potency [8] 27.3 µM | Potency [4] 38.9 µM
inactive: Potency [1] | Potency [2] | activity change, positive = activation [9, 11] -60.8% | Potency [5] | Potency [6]

Cc1onc(-c2ccccc2Cl)c1C(=O)N[C@@H]1C(=O)N2[C@@H]1SC(C)(C)[C@@H]2C(=O)O
inactive: Potency [1] | Potency [10] | Potency [7] | Potency [3] | Potency [4] | Potency [5] | Potency [6]

CCN1/C(=C/C=C/c2sc3ccccc3[n+]2CC)Sc2ccccc21
active: Potency [7] 7.6 µM | Potency [8] 0.231 µM | Potency [4] 1.04 µM
inactive: activity change, negative = cytotoxicity [1] 19.1% [at 15.8 µM] | activation [2] 0.484% [at 15.8 µM] | cytotoxicity [5] -12.5% [at 15.8 µM]

O=C(Oc1cccc2cccnc12)c1ccccc1
active: Potency [1] 7.56 µM | Potency [10] 9.82 µM | Potency [8] 0.133 µM | Potency [6] 5.35 µM
inactive: activity change, positive = activation [9, 11] -60.1% [at 42.5 µM] | Potency [3] | Potency [4] | Potency [5]

CCCCN1CCCC[C@H]1C(=O)Nc1c(C)cccc1C
inactive: Potency [1] | Potency [10] | Potency [7] | Potency [3] | Potency [4] | Potency [5] | Potency [6]
